{"source": "ChEMBL document CHEMBL3988442", "about": "“University of Dundee, Small-Polar-MMV Screening Library” (2021)", "note": "The campaign covered roughly 48,000 compounds. About 13,000 (27%) showed an effect of 50% or more. This is one part of the list.", "data": [{"tested_on": "Wolbachia pipientis", "assay": "Anti-Wolbachia Cell-Based Screen", "type": "functional", "set-up": "scale not given: in the data most compounds retested in dose-response had high values", "conditions": "5 µM", "units": {"Percent Effect": "%"}, "values": [{"smiles": "CC(Nc1ncnc2sccc12)c1cnn(C)c1", "note": "(stereo not drawn)", "Percent Effect": -17.23}, {"smiles": "Cc1cccc(CNC(Cc2ccsc2)c2nc(C)c(C)s2)n1.Cl", "note": "(stereo not drawn)", "Percent Effect": 125.8}, {"smiles": "COCCc1noc(CN2CC(n3nc(C)cc3C)C2)n1", "Percent Effect": 87.49}, {"smiles": "Cc1cc(C)n(CC2CCCN2C(=O)Cc2c(C)noc2C)n1", "note": "(stereo not drawn)", "Percent Effect": 2.87}, {"smiles": "CC1(C)CN(CC(F)(F)F)CCN1CC(=O)NC1CC1", "Percent Effect": -2.584}, {"smiles": "NC(=O)CCCNC(=O)COc1ccccc1C(F)(F)F", "Percent Effect": 8.512}, {"smiles": "Cc1ccc(N2CCCC(c3[nH]ncc3-c3ccccc3)C2)nn1", "note": "(stereo not drawn)", "Percent Effect": 25.67}, {"smiles": "Cc1nc(C2(NCc3ccc(C#N)cc3F)CCCC2)no1", "Percent Effect": 14.6}, {"smiles": "CC(C)c1nc(-c2cc(C(=O)O)c3ccccn23)cs1", "Percent Effect": 13.08}, {"smiles": "CC(=O)Nc1ccc(CCC2(NC(=O)C3CC3)CCCCC2)cn1", "Percent Effect": 53.79}, {"smiles": "Cc1cnc(N)nc1NCCSCc1[nH]cnc1C", "Percent Effect": -14.55}, {"smiles": "Cc1cc(C)n(CNc2nonc2C(N)=O)n1", "Percent Effect": 109.2}, {"smiles": "CSCCN1CCC(NC(=O)c2cccc(C3CCCNC3)c2)CC1", "note": "(stereo not drawn)", "Percent Effect": 92.44}, {"smiles": "CC(C(=O)N1CCOCC1)N1CCc2cncnc2C1", "note": "(stereo not drawn)", "Percent Effect": 24.13}, {"smiles": "O=C(C1CCC1)N1CCCC(c2ccnc(Nc3cnccn3)n2)C1", "note": "(stereo not drawn)", "Percent Effect": 48.97}, {"smiles": "O=C(c1cscn1)N1C[C@@H]2C[C@@H](c3nnc(C4CC4)o3)O[C@@H]2C1", "Percent Effect": -5.593}, {"smiles": "COCCOc1ccnc(-c2noc([C@@H]3CCCN3CC3CC3)n2)c1", "Percent Effect": -13.12}, {"smiles": "CC(=O)N1CC2(CCN(C(=O)C3CC3)CC2)c2cc(C)ccc21", "Percent Effect": -2.981}, {"smiles": "Br.Cc1ccccc1OC1CCN(CC(=O)Nc2ccn(C)n2)CC1", "Percent Effect": 95.2}, {"smiles": "CCc1nc(C)c(C(=O)N2CCCN(Cc3cnn(C)c3)CC2)s1", "Percent Effect": -6.859}, {"smiles": "CC(NCc1cccnc1)c1cc2c(cc1Br)OCCO2", "note": "(stereo not drawn)", "Percent Effect": -3.161}, {"smiles": "Cc1cc(C)cc(OCCC(=O)NC2CC(=O)N(C)C2)c1", "note": "(stereo not drawn)", "Percent Effect": -4.77}, {"smiles": "Cl.O=C(c1ccccc1F)N1CC2(CCNCC2)c2cc(Cl)ccc21", "Percent Effect": 106.3}, {"smiles": "Cc1csc(CNC(=O)NCC(O)c2ccccc2)n1", "note": "(stereo not drawn)", "Percent Effect": 14.77}, {"smiles": "Cc1ccc(CN(C(=O)C(C)S(C)(=O)=O)C2CC2)cc1C", "note": "(stereo not drawn)", "Percent Effect": -15.47}, {"smiles": "Cc1cc2c(c(-c3cncc(C(=O)N4CCCC4)n3)c1)OC(CN)C2", "note": "(stereo not drawn)", "Percent Effect": 3.308}, {"smiles": "O=C(Cc1ccon1)Nc1cncc(Br)c1O", "Percent Effect": -6.673}, {"smiles": "Cc1cnn(CC2CCCCN2C(=O)c2cccc(C(N)=O)c2)c1", "note": "(stereo not drawn)", "Percent Effect": 110.6}, {"smiles": "Cc1nn(C)c(C)c1C1CCCN1C(=O)c1cc[nH]n1", "note": "(stereo not drawn)", "Percent Effect": -0.5637}, {"smiles": "CN1CCC(c2cccc(-c3cccc(C(=O)O)c3)n2)CC1", "Percent Effect": 172.2}, {"smiles": "CC(=O)N1CCc2ncc(CNC(=O)C3CCC3)n2CC1", "Percent Effect": 106.1}, {"smiles": "Cc1ccc(C(=O)NCC2COCCO2)c(=O)[nH]1", "note": "(stereo not drawn)", "Percent Effect": 4.795}, {"smiles": "O=C([C@H]1C[C@H]2OCC[C@H]2N(C(=O)c2ccncc2)C1)N1CCCCO1", "Percent Effect": 15.67}, {"smiles": "Cc1cnn(CCNCc2nccn2CC(F)(F)F)c1", "Percent Effect": -5.156}, {"smiles": "COc1ncc(-c2ccc(O)cc2)c(OC)n1", "Percent Effect": 83.6}, {"smiles": "Cc1cc2c(=O)n3c(nc2s1)CCN(Cc1ccncc1)CC3", "Percent Effect": -12.53}, {"smiles": "Cc1ccc(NC(=O)N(CCO)CCO)c(OCc2ccccc2)c1", "Percent Effect": -35.37}, {"smiles": "C[C@]1(O)CCN(Cc2cccnc2)C[C@@H]1Oc1cccc(F)c1", "Percent Effect": 99}, {"smiles": "COc1cc(C(=O)NC(C)C)nc2c(C)cc(F)cc12", "Percent Effect": 104.7}, {"smiles": "CCN1CCN(C[C@H]2CC[C@@H](Cc3ccc4c(c3)OCO4)O2)CC1", "Percent Effect": 15.13}, {"smiles": "CN(Cc1cccnc1)C[C@@H]1OC[C@H]2CN(Cc3ccco3)CC[C@H]21.O=C(O)C(F)(F)F.O=C(O)C(F)(F)F.O=C(O)C(F)(F)F", "Percent Effect": 9.505}, {"smiles": "Cc1noc(C)c1-c1cc(CCC2CN(CCC(N)=O)CCO2)ncn1", "note": "(stereo not drawn)", "Percent Effect": 120.1}, {"smiles": "Cc1cnc(CNC(=O)NC2CCCN(c3ccccc3F)C2)s1", "note": "(stereo not drawn)", "Percent Effect": -4.354}, {"smiles": "CCn1ccnc1CNc1nccc(-c2c(C)nn(C)c2C)n1", "Percent Effect": -9.163}, {"smiles": "OCCN1CCC(c2csc(Nc3cnccn3)n2)CC1", "Percent Effect": 83.21}, {"smiles": "NC(=O)NCC(=O)N1CCCC(c2nccn2Cc2ccncc2)C1", "note": "(stereo not drawn)", "Percent Effect": -11.58}, {"smiles": "Cc1cc(CNC(=O)N2CCN(c3ccccc3)CC2)no1", "Percent Effect": 0.5807}, {"smiles": "N[C@@H]1c2ccccc2C2(CCN(C(=O)c3ccccc3O)CC2)[C@H]1O", "Percent Effect": 0.509}, {"smiles": "CN(C)C(=O)CC1CC2(CCN(C(=O)N(C)C)CC2)Oc2ccccc21", "note": "(stereo not drawn)", "Percent Effect": -10.67}, {"smiles": "CN(C)C(=O)CCC[S+]([O-])Cc1ccc(Cl)c(Cl)c1", "note": "(stereo not drawn)", "Percent Effect": -0.5151}, {"smiles": "CN(Cc1ccco1)C(=O)c1ccc(=O)n(C)c1", "Percent Effect": 12.27}, {"smiles": "O=C(NC1(c2nc(C3CC3)no2)CCCCC1)c1cccnc1O", "Percent Effect": -6.139}, {"smiles": "Nc1nc2c(c(N3CCCC(c4nnc5ccccn45)C3)n1)CCNC2", "note": "(stereo not drawn)", "Percent Effect": -10.49}, {"smiles": "CN(C)c1ccc(-c2cc(=O)n3c(n2)CCCCC3)cc1", "Percent Effect": 163.6}, {"smiles": "Cc1ccc(F)c2c1N(C(=O)c1ccc(S(C)(=O)=O)cc1)CCC2", "Percent Effect": 11.45}, {"smiles": "CC(=O)NC(C)(C)C(=O)Nc1ncc(Cc2ccc(C)c(F)c2)s1", "Percent Effect": 7.127}, {"smiles": "COCCC(=O)N1CCC(c2cc(O)n(C)n2)C1", "note": "(stereo not drawn)", "Percent Effect": 94.23}, {"smiles": "O=C(CC(F)(F)F)N1C[C@H]2CC[C@@H]1CN(Cc1ccccc1)C2", "Percent Effect": -26.8}, {"smiles": "O=C(c1ccc(F)c(F)c1)N1CCCSCC1CN1CCCC1", "note": "(stereo not drawn)", "Percent Effect": 1.047}, {"smiles": "Cc1ncc(CN)c(-c2cn(C)c3ccccc23)n1", "Percent Effect": 142.3}, {"smiles": "Cc1cc(C)c2c(C(=O)N(C)C)cc(-c3cnc(N)nc3)nc2c1", "Percent Effect": -4.473}, {"smiles": "CCS(=O)(=O)N1CCCC2(CCCN2Cc2cccc(F)c2)C1.O=C(O)C(F)(F)F", "note": "(stereo not drawn)", "Percent Effect": -5.383}, {"smiles": "Cc1ccc2nc(C3CCCN3Cc3nnc(C)s3)[nH]c2c1", "note": "(stereo not drawn)", "Percent Effect": -155.9}, {"smiles": "c1ccc(C2CCCN2Cc2nnnn2C2CC2)cc1", "note": "(stereo not drawn)", "Percent Effect": -9.931}, {"smiles": "CN(Cc1cccs1)C(=O)CN1CCCCC1Cn1cncn1", "note": "(stereo not drawn)", "Percent Effect": -8.193}, {"smiles": "CNC(=O)CCc1cc(C2CCCCN2C)nc(C)n1", "note": "(stereo not drawn)", "Percent Effect": 129.2}, {"smiles": "C[C@@H]1CN(C(=O)Nc2cccc(OC(F)F)c2)CC(C(N)=O)O1", "note": "(stereo partly drawn)", "Percent Effect": -8.405}, {"smiles": "CC(C)n1cc(CN2CCCN(C(=O)CC3CCCO3)CC2)cn1", "note": "(stereo not drawn)", "Percent Effect": 115.9}]}]}
